Molecules are shown by their SMILES. Where “and” joins values, the source holds several entries; their conditions need not be identical. Equal entries are not always repeated. Results filed as inconclusive are left out. Where a call stands in place of a potency, no number is given. Some structures have more than one record in an assay (separate samples or runs), and their calls can disagree. Calls of active or inactive are those of the source. The call rests on the fitted dose curve; in most records, active means well fitted inhibition curve with a large enough effect; inconclusive means small, poorly fitted or top-dose-only effect; inactive means no such curve, though single readings can be large or run the other way.

The nature of this test: Primary qHTS for inhibitors of nuclear receptor binding SET domain protein 2 (NSD2) in an RCH-ACV wild type WT cells (2C) (AID 1645877). Further: nearly all actives have a fitted effect of over 70% in size. The note with it: RCH-ACV (leukaemia line) NSD2 WT (2C) viability, CellTiter-Glo, 72 h; series mostly up to 44.9 µM. The text has this:
Assay Provider: Jonathan D. Licht, MD
University of Florida College of Medicine, Gainesville, FL
Mutations in epigenetic regulators are common in relapsed pediatric acute lymphoblastic leukemia (ALL). Here, we uncovered the mechanism underlying the relapse of ALL driven by an activating mutation of the NSD2 histone methyltransferase (p.E1099K). […] Correction of this mutation restored glucocorticoid sensitivity. The transcriptional response to glucocorticoids was blocked in NSD2 mutant cells due to depressed glucocorticoid receptor (GR) levels and the failure of glucocorticoids to autoactivate GR expression. […] Pre-treatment of NSD2 p.E1099K cell lines and PDX samples with PRC2 inhibitors reversed glucocorticoid resistance in vitro and in vivo.
High-throughput drug screening of isogenic RCH-ACV cell lines was performed at the National Center for Advancing Translational Science (NCATS), National Institutes of Health as previously described (1). Briefly, isogenic RCH-ACV NSD2 p.E1099K mutant (9B) and WT cells (2C) were plated at 500 cells/well in a 1536-well plate with a 72-hour incubation with compounds prior to addition of CellTiter-Glo to assess cell viability. NCATS libraries screened include: NPC, MIPE 5.0, Kinase and NPACT. To determine compound activity in the qHTS assay, the concentration-response data for each sample was plotted and modeled by a four-parameter logistic fit yielding IC50 and efficacy (maximal response) values. The area under the curve (AUC) of the dose-response curve ensures both efficacy (magnitude of cell killing) and potency (concentration that elicits cell killing) are accounted for in the analysis of activity.
1. Tobie D Lee, Olivia W Lee, Kyle R Brimacombe, Lu Chen, Rajarshi Guha, Sabrina Lusvarghi, Bethilehem G Tebase, Carleen Klumpp-Thomas, Robert W Robey, Suresh V Ambudkar, Min Shen, Michael M Gottesman, Matthew D Hall. A High-Throughput Screen of a Library of Therapeutics Identifies Cytotoxic Substrates of P-glycoprotein. Mol Pharmacol. 2019, Nov;96(5):629-640.
On the technique in general: In qHTS, concentration-response curves come from the screen itself.
As for `COc1ccc(CC2=NN3C([C@@H](CCc4ccccc4)[C@@H](C)O)=NC(C)C3C(=O)N2)cc1OC` (stereo not given in full), the Potency entry was “inactive”. Consider `c1ccc(-c2nn3c(c2-c2ccnc4cc(OCCN5CCOCC5)ccc24)CCC3)nc1`, for which the Potency was 16.6 µM (active).

On to `CC(C)C[C@H](NC(=O)[C@@H](O)[C@H](N)Cc1ccccc1)C(=O)O`, for which the Potency result was “inactive”. With `O=C1CCC(N2C(=O)c3ccccc3C2=O)C(=O)N1` (stereo not given), the Potency entry is “inactive”. `Cc1ccccc1C(OCCN(C)C)c1ccccc1` (stereo not given): the Potency entry is “inactive”. For the compound `CN([C@@H](Cc1ccc(OS(=O)(=O)c2cccc3cnccc23)cc1)C(=O)N1CCN(c2ccccc2)CC1)S(=O)(=O)c1cccc2cnccc12`, the activity change, negative = cell killing was 9.55% [at 4.96 µM] (inactive). On to `CCCCCCCc1ccc(CCc2cccc(O)c2C(=O)O)cc1`, for which the Potency result is “inactive”.

On to `Cc1csc(NC(=O)c2sc3nc4c(c(C(F)(F)F)c3c2N)CCC4)n1`, for which the Potency result is “inactive”. Still for that read-out and setting: the same measure for `CNC(=O)c1ccc(N2C(=S)N(c3ccc(C#N)c(C(F)(F)F)c3)C(=O)C2(C)C)cc1F`: “inactive”; for `CC(=O)Oc1ccccc1C(=O)O`: “inactive”; for `Cc1cn[nH]c1`: “inactive”. Same read-out and setting: with `CC(C)c1onc(-c2c(Cl)cccc2Cl)c1COc1ccc(/C=C/c2cccc(C(=O)O)c2)c(Cl)c1` the entry was “inactive”; with `S=C(NCc1ccc2c(c1)OCO2)N1CCN(c2ncnc3c2oc2ccccc23)CC1`, 8.17 µM (active); with `COc1ccc(C2=N[C@H](c3ccc(Cl)cc3)[C@H](c3ccc(Cl)cc3)N2C(=O)N2CCNC(=O)C2)c(OC(C)C)c1`, 18.6 µM (active). Same read-out and setting: the same measure for `OC(CCN1CCCCC1)(c1ccccc1)C1CC2C=CC1C2` (stereo not given): “inactive”; for `NC[C@H](O)c1ccc(O)c(O)c1`: “inactive”; for `CCCn1c(=O)c2[nH]c(C34CC5CC3C[C@@H](C5)C4)nc2n(CCC)c1=O`: “inactive”.

As for `CCCS(=O)(=O)Nc1ccc(F)c(C(=O)c2c[nH]c3ncc(-c4ccc(Cl)cc4)cc23)c1F`, the Potency is 16.4 µM (active) and inactive. On the same count and under the same terms, with `COc1cc2c(cc1OC)CN(CCc1ccc(NC(=O)c3cccc4c(=O)c5cccc(OC)c5[nH]c34)cc1)CC2` the entry was “inactive”.

Regarding `Nc1ncnc2nc(-c3ccc(N4CCOCC4)nc3)cc(-c3cccc(Br)c3)c12`, the Potency was 20.9 µM (active). In the case of `COc1cc(Nc2ncc3c(n2)-c2ccc(Cl)cc2C(c2c(F)cccc2OC)=NC3)ccc1C(=O)O`, the Potency is 91.6 nM (active) and 29 nM (active) and 37.2 nM (active).

Regarding `O=C(C1CC1)N1CC[C@@H](Cn2c(-c3ccc(-c4ccc5occc5c4)cc3)nc3cnccc32)C1`, the Potency is 16.6 µM (active). On the same count and under the same terms, the same measure for `C[C@]12CCC(=O)C=C1CC[C@@H]1[C@@H]2[C@@H](O)C[C@@]2(C)[C@H]1CC[C@]2(O)C(=O)CO`: 1.68 µM (active) and 296 nM (active); for `O=c1[nH]c(-c2ccc(C(F)(F)F)cc2)nc2c1CSCC2`: “inactive”; for `NS(=O)(=O)c1cc2c(cc1Cl)NC=NS2(=O)=O`: “inactive”. On to `CCOc1cc(N2CCC(O)CC2)ccc1Nc1ncc2c(n1)N(C)c1ccccc1C(=O)N2C`, for which the Potency is 2.63 µM (active). Take `Cc1ccc(NC(=O)c2cccc(C(C)(C)C#N)c2)cc1Nc1ccc2ncn(C)c(=O)c2c1`: the Potency is 13.2 µM (active).

On to `COc1ccc(-c2ccc3c(N4CCOCC4)nc(N4C[C@@H](C)O[C@@H](C)C4)nc3n2)cc1CO`, for which the Potency result was “inactive”.

Turning to `NC(=O)c1cnccn1`, the Potency result was “inactive”. For `COc1ccc(CCN2CCN(CCCc3ccccc3)CC2)cc1OC`, the Potency entry is “inactive”. As to `CC(C)(Sc1ccc(CCN(CCCCC2CCCCC2)C(=O)NC2CCCCC2)cc1)C(=O)O`, the Potency entry is “inactive”. Consider `N#Cc1ccc(C(c2ccc(C#N)cc2)n2cncn2)cc1`, for which the Potency result was “inactive”. On the same count and under the same terms, the same measure for `Cc1n[nH]c(C)c1Cc1sc2c(c1C(=O)N1C[C@H](O)CO1)c(=O)n(C)c(=O)n2CC(C)C`: “inactive”. Same read-out and setting: with `Cc1oncc1C(=O)Nc1ccc(C(F)(F)F)cc1` the figure was 10.6 µM (active) and 14.8 µM (active). Consider `Cc1cc(Nc2nc(N[C@@H](C)c3ncc(F)cn3)ncc2Cl)n[nH]1`, for which the Potency is 2.05 µM (active) and 3.72 µM (active). Turning to `CC(C[N+](C)(C)C)OC(N)=O` (stereo not given), the Potency result is “inactive”. For the compound `O=C(O)CCc1ccc(NCc2cccc(Oc3ccccc3)c2)cc1`, the Potency result was “inactive”. In the case of `CS(=O)(=O)Oc1ccc2c(NC(N)=O)c(C(=O)c3ccc(Cl)cc3Cl)oc2c1`, the Potency result was “inactive”. As for `COc1cc(F)c(F)c(Nc2ccc(I)cc2F)c1NS(=O)(=O)C1(C[C@H](O)CO)CC1`, the Potency is 25.8 µM (active) and 20.9 µM (active).

On to `CNCc1ccc(-c2[nH]c3cc(F)cc4c3c2CCNC4=O)cc1`, for which the Potency was 7.28 µM (active) and 7.42 µM (active).

(Values after PubChem BioAssay (NCATS).)
